In ChEMBL document CHEMBL2218924, “A broad activity screen in support of a chemogenomic map for kinase signalling research and drug discovery” (Biochem J, 2013) one finds residual activity data, which are given here for six compounds.

In test [1] the target is T1, Serine/threonine-protein kinase 17A (Homo sapiens) (UniProt Q9UEE5).
T1 sequence (whole entry): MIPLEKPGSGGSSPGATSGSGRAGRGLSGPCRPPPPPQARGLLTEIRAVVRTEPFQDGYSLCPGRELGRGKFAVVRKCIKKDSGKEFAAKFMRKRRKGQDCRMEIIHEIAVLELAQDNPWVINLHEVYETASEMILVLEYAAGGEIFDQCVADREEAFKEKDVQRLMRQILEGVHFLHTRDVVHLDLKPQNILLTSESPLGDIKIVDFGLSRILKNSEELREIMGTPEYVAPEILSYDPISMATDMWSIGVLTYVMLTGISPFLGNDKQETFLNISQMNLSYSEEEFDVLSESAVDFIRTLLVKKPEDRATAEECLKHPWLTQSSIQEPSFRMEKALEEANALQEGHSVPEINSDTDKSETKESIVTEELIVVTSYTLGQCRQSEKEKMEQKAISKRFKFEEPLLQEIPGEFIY
Conditions: at 10 µM.

For test [2], the target named is T2, Ephrin type-A receptor 3 (Homo sapiens) (UniProt P29320).
T2 sequence (whole entry): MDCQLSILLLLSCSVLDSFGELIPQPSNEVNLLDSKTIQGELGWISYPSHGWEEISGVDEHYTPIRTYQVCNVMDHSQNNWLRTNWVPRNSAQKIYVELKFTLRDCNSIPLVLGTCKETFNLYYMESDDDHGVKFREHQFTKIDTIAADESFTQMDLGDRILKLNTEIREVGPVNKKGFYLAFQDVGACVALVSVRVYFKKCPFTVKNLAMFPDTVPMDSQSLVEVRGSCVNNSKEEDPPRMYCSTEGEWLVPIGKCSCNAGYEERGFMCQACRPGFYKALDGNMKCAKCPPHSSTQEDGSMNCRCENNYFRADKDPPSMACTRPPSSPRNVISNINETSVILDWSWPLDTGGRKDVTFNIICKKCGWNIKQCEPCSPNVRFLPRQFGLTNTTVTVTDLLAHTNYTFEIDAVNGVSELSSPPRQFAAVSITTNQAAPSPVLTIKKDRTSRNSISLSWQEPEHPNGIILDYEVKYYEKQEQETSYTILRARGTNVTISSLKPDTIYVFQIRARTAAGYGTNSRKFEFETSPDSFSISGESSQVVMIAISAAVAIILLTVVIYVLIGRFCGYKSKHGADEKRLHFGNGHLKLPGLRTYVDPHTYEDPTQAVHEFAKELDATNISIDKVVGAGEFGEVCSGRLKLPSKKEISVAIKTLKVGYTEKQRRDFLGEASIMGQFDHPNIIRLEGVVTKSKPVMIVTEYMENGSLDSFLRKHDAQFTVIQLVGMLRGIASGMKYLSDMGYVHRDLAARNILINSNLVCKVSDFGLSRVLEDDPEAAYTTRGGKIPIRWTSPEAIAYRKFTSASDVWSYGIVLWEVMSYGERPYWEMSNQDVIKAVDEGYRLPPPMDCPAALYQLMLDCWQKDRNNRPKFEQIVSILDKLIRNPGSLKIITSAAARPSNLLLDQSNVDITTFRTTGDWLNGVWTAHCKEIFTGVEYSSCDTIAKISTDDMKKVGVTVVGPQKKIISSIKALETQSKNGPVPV
The following applies: at 1 µM.

The target in test [3] is T2, Ephrin type-A receptor 3 (Homo sapiens). The following applies: at 10 µM.
Test [4] deals with T3, Ephrin type-A receptor 8 (Homo sapiens) (UniProt P29322).
T3 sequence (whole entry): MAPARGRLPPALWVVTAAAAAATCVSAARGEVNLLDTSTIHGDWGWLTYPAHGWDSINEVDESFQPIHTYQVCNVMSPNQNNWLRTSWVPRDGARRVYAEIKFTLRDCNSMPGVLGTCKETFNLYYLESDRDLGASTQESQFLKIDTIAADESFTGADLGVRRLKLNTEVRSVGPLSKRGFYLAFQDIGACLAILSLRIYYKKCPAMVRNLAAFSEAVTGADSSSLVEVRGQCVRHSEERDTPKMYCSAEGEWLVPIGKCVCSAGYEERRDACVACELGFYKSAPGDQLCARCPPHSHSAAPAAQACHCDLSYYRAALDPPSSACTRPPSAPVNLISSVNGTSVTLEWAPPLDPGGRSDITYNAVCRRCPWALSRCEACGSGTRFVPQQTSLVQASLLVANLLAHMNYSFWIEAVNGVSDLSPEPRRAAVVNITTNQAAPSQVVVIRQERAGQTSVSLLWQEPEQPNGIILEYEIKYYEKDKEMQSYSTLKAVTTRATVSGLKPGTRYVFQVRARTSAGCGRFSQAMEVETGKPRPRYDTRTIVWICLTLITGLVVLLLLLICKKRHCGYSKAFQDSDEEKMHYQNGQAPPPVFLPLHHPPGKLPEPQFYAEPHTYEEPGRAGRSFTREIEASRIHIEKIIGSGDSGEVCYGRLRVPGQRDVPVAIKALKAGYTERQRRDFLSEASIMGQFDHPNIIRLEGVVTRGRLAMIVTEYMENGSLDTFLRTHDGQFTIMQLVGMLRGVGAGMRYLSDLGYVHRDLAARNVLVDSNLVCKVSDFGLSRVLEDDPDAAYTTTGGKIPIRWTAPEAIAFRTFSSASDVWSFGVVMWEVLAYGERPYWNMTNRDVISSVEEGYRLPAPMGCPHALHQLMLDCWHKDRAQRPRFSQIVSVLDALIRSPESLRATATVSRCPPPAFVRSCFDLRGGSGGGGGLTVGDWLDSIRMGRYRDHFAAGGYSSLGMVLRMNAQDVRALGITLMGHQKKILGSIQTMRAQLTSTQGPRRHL
Conditions: at 1 µM.

Test [5] concerns the target T3, Ephrin type-A receptor 8 (Homo sapiens). Conditions: at 10 µM.
The target in test [6] is T4, Ephrin type-A receptor 1 (Homo sapiens) (UniProt P21709).
T4 sequence (whole entry): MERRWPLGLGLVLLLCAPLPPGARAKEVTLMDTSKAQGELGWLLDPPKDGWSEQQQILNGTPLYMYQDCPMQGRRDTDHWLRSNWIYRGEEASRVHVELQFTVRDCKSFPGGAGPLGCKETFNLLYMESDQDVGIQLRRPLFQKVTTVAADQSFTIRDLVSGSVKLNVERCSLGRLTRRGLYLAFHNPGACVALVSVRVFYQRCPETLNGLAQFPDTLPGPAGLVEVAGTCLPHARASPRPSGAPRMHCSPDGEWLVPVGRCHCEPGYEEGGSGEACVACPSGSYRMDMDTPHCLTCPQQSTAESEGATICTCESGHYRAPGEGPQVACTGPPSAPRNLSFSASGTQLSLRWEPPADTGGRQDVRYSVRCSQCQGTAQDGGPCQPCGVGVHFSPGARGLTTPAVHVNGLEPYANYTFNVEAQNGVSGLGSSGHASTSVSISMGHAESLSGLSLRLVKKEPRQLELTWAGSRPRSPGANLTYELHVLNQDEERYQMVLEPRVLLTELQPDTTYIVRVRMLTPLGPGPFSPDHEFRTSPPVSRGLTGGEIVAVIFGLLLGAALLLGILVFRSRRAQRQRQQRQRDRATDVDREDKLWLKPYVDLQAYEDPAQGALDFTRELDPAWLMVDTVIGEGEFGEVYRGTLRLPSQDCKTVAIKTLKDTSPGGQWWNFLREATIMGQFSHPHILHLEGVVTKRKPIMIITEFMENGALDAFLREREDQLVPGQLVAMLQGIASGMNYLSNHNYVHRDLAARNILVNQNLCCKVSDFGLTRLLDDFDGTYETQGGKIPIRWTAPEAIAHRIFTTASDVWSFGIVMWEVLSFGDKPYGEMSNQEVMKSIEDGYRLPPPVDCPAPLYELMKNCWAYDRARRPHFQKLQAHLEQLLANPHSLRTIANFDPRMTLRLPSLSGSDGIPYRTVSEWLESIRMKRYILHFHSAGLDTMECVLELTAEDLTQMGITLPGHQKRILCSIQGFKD
The following applies: at 1 µM.

Test [7] addresses T4, Ephrin type-A receptor 1 (Homo sapiens). Conditions: at 10 µM.
Test [8] concerns the target Ephrin type-A receptor 2 (Homo sapiens) (UniProt P29317). The following applies: at 1 µM.
For test [9] the target is unchanged. The following applies: at 10 µM.
Test [10] concerns the target Ephrin type-A receptor 4 (Homo sapiens) (UniProt P54764). The following applies: at 1 µM.
The target is the same in test [11]. Conditions: at 10 µM.
The target of test [12] is Ephrin type-A receptor 7 (Homo sapiens) (UniProt Q15375). Conditions: at 10 µM.
Chain of Ephrin type-A receptor 7 (Homo sapiens) (Q15375 28-998 limits assumed): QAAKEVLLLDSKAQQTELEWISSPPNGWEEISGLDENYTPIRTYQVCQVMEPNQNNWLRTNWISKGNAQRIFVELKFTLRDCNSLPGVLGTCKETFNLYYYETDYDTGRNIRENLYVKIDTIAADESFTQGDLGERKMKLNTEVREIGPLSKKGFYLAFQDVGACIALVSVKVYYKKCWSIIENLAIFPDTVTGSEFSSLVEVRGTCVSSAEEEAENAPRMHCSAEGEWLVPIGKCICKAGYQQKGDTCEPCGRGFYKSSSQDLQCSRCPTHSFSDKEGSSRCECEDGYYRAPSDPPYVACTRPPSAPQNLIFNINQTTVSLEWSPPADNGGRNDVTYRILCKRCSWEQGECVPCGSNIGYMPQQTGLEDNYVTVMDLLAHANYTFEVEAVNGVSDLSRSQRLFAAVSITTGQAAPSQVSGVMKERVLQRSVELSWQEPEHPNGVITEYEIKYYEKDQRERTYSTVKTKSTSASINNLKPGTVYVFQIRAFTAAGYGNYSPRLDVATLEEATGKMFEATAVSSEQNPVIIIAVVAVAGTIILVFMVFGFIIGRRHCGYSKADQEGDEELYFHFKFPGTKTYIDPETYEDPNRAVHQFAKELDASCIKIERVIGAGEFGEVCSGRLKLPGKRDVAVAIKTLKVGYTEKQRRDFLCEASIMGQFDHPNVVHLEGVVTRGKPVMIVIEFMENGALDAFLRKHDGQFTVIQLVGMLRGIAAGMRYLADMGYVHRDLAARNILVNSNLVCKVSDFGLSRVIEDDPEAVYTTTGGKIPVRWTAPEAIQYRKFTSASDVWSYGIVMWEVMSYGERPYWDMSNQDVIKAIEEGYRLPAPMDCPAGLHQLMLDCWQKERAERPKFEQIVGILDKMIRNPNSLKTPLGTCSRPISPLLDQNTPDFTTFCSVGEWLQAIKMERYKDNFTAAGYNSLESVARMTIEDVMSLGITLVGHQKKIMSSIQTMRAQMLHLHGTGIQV
Test [13] deals with T5, Ephrin type-B receptor 1 (Homo sapiens) (UniProt P54762).
T5 sequence (whole entry): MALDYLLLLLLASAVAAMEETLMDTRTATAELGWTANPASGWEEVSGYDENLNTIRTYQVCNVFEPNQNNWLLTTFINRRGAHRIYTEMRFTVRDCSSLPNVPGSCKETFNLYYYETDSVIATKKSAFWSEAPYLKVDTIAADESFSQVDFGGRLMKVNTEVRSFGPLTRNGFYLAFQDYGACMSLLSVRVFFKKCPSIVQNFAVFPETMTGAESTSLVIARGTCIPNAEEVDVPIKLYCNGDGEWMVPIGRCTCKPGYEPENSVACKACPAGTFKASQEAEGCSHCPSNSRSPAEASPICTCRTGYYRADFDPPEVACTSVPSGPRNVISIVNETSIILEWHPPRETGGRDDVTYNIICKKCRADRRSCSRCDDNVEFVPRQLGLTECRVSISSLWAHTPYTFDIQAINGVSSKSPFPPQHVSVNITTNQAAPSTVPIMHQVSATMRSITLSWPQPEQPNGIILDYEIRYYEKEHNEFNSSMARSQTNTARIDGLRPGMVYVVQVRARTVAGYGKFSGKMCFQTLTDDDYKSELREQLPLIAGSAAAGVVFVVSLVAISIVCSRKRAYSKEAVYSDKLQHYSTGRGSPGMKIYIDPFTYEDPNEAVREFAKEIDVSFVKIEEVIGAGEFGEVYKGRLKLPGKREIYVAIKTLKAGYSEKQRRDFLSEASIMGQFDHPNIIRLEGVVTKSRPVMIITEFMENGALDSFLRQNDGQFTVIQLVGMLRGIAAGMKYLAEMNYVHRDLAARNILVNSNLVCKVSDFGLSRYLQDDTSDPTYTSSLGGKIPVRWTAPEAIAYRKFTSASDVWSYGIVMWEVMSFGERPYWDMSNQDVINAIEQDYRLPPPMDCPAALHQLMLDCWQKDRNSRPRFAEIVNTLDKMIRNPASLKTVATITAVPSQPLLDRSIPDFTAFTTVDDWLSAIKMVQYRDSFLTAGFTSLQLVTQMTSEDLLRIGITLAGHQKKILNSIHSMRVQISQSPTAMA
The following applies: at 1 µM.

Test [14] addresses Ephrin type-A receptor 5 (Homo sapiens) (UniProt P54756). Conditions: at 1 µM.
Test [15] shares this target. Conditions: at 10 µM.
Test [16] concerns the target T6, Dual specificity tyrosine-phosphorylation-regulated kinase 2 (Homo sapiens) (UniProt Q92630).
T6 sequence (whole entry): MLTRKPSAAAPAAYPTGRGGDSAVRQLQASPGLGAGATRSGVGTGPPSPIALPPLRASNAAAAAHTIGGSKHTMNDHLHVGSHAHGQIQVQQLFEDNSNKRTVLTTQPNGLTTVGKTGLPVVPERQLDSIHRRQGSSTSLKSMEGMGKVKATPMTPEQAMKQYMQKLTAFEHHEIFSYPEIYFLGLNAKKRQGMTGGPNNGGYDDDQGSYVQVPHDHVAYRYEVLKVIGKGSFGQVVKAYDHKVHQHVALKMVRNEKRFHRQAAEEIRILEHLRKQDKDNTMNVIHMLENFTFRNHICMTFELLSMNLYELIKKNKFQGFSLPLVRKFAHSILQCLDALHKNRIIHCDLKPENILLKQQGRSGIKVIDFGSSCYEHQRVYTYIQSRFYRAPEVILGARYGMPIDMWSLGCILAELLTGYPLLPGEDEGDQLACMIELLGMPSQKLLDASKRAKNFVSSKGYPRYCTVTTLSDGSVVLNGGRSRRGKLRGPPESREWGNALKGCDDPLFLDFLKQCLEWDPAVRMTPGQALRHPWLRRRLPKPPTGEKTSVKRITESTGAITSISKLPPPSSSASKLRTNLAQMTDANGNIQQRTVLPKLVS
The following applies: at 1 µM.

Test [17] concerns the target T6, Dual specificity tyrosine-phosphorylation-regulated kinase 2 (Homo sapiens). Conditions: at 10 µM.
In test [18] the target is Ephrin type-A receptor 7 (Homo sapiens) (UniProt Q15375). Conditions: at 1 µM.

Each structure is given as a SMILES string.

Chain of Ephrin type-A receptor 5 (Homo sapiens) (P54756 whole entry): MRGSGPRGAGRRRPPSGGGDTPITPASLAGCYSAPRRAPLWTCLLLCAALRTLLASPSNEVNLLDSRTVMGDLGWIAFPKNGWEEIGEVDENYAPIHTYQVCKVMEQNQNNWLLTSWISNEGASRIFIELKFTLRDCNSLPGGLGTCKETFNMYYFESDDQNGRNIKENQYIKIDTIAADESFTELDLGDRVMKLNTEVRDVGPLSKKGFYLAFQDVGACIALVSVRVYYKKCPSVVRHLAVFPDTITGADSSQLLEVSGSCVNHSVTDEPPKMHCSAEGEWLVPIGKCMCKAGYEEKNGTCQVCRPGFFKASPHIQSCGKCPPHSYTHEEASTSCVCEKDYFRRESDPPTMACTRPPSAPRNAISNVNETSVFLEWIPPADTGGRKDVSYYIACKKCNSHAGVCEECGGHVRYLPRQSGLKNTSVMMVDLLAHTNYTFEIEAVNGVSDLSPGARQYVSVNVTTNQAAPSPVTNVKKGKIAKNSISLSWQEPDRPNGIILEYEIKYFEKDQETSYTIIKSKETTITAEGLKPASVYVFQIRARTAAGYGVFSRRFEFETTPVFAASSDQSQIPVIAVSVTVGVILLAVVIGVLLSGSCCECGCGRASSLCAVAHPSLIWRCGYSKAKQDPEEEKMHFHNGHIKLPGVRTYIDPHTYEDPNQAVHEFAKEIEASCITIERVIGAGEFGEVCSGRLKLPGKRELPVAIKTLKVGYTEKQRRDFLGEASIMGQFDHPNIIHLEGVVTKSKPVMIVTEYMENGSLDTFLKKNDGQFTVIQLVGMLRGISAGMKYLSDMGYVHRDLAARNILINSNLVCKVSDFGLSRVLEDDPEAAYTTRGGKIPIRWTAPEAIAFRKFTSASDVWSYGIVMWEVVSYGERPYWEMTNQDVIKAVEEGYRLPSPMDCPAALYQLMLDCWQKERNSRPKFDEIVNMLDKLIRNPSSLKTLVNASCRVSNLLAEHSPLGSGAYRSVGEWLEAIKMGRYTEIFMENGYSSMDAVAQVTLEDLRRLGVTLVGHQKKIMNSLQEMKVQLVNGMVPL
Chain of Ephrin type-A receptor 2 (Homo sapiens) (P29317 whole entry): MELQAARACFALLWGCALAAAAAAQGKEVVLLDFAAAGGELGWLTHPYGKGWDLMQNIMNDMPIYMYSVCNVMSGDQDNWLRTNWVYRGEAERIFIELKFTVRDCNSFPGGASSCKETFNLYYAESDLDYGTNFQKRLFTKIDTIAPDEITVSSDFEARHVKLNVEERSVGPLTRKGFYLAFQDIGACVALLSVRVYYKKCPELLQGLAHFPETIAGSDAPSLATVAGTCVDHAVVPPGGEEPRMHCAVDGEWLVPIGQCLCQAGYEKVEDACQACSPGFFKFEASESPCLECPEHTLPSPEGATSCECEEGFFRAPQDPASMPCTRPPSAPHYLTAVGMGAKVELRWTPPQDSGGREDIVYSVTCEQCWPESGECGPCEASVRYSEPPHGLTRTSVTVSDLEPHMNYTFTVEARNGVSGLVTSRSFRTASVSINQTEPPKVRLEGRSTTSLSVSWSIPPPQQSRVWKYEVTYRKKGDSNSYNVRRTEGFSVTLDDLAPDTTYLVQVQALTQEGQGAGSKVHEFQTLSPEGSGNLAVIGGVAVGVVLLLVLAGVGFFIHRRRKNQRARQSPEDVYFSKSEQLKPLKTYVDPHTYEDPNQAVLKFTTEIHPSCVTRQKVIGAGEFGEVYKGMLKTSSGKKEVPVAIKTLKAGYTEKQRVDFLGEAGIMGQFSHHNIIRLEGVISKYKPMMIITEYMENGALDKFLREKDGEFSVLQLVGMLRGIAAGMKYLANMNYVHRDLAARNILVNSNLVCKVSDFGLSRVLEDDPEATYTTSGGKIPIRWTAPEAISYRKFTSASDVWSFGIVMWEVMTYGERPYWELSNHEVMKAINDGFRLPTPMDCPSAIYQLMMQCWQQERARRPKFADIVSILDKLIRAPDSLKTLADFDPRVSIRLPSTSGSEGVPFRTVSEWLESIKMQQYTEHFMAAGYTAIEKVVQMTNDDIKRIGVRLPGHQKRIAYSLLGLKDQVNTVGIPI
Chain of Ephrin type-A receptor 4 (Homo sapiens) (P54764 whole entry): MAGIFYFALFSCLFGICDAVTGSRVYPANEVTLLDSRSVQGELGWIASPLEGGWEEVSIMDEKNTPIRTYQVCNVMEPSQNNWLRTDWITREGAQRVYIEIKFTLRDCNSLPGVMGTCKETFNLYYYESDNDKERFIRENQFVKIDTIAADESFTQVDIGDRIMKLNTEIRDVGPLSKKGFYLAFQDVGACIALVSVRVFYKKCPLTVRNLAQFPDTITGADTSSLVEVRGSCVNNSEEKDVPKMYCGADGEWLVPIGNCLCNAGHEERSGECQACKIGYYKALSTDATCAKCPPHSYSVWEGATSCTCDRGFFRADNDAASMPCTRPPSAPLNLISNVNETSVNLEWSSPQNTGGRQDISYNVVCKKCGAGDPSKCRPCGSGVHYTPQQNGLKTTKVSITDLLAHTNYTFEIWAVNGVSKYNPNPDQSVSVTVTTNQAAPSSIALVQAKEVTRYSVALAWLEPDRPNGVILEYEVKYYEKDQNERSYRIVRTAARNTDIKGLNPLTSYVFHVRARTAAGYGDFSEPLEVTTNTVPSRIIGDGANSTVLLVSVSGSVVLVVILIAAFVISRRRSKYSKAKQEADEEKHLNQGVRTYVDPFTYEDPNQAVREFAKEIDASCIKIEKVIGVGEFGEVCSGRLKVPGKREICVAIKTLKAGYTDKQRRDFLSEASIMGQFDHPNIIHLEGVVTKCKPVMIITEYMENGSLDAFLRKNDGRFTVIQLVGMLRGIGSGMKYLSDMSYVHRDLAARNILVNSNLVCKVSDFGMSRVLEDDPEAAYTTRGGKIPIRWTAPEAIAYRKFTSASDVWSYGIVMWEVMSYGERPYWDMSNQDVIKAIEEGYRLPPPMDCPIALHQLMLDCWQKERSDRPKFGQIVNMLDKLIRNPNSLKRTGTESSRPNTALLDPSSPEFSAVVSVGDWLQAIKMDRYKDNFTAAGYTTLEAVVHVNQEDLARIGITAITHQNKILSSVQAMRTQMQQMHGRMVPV

With `O=C1NC(=O)C(c2cn(CCCO)c3ncccc23)=C1c1cnccn1`, the residual activity in test [1] turned out to be 67%; in test [2] it was 97%; in test [3] it was 92%; in test [4], 99%; in [5], 94%.

As for `COc1ccc2c(c1)c(C1=C(c3c[nH]c4ccccc34)C(=O)NC1=O)cn2CCCN(C)C`, the residual activity in test [1] stood at 27%; in [6] it was 71%; in test [7] it was 42%; in test [8], 104%; in [9], 33%; in [2], 106%. Also, the residual activity amounted to 60% in test [3]; 115% in test [10]; 73% in test [11]; 44% in test [12]; 100% in test [4]; 96% in test [5]. Further, the residual activity in test [13] turned out to be 80%.

Consider `O=C1NC(=O)C(c2cn(CCCn3ccnc3)c3ccccc23)=C1Nc1ccccc1`, for which the residual activity in test [14] was determined as 125%; in [15], 109%.

`O=C(c1ccccc1)c1ccc(N2CCOCC2)cc1O`: the residual activity in test [16] stood at 100%; in [17], 93%; in test [6] it was 88%; in [7], 95%; in test [8] it was 99%; in test [9] it was 95%. Moreover, the residual activity in test [14] worked out at 118%; in test [18], 79%; in [12] it was 86%; in [13], 96%.

For the compound `O=S(=O)(NCCNC/C=C/c1ccc(Br)cc1)c1cccc2cnccc12`, the residual activity in test [7] worked out at 63%; in test [14], 117%.

Consider `Cc1cc(C)c(/C=C2\C(=O)Nc3ccccc32)[nH]1`, for which the residual activity in test [1] was 3%; in test [7] it was 103%; in test [2], 101%; in test [3], 80%; in test [12] it was 52%.
